Reference: the antibiotic and cytotoxicity screens of Wong et al. (2023)
The campaign covered roughly 39,000 compounds. About 1,500 (3.8%) were called active. Many of the other results were omitted from the sample, so actives are more common in it than they were.

These compounds were tested on HSkMC (human skeletal muscle cells) (assay: cytotoxicity call (relative viability < 0.9)). Conditions: 10 µM.
For `C[C@@H]1CN([C@H](C)CO)C(=O)Cc2cc(NC(=O)CCN3CCOCC3)ccc2O[C@@H]1CN(C)Cc1ccccc1`, the cytotoxicity call was “inactive”. In the case of `CS(=O)(=O)O.Oc1ccc(C2CNCCc3c2cc(O)c(O)c3Cl)cc1` (stereo not given), the cytotoxicity call is reported as “inactive”. In the case of `C[C@H]1CCCCO[C@@H](CN(C)C(=O)Nc2cccc3ccccc23)[C@@H](C)CN([C@@H](C)CO)C(=O)c2cc(NC(=O)C3CCCCC3)ccc2O1`, the cytotoxicity call is reported as “inactive”. In the case of `C[C@H](CO)N1C[C@H](C)[C@@H](CN(C)C(=O)CCN2CCCCC2)Oc2ncc(C#Cc3ccccn3)cc2C1=O`, the cytotoxicity call is reported as “inactive”. With `C[C@@H]1CN([C@@H](C)CO)C(=O)Cc2cc(NC(=O)Nc3ccc(F)cc3)ccc2O[C@@H]1CN(C)S(C)(=O)=O` the cytotoxicity call was “inactive”. `C[C@H]1CN([C@@H](C)CO)C(=O)Cc2cc(NC(=O)Nc3ccc(C(F)(F)F)cc3)ccc2O[C@H]1CN(C)Cc1ccncc1` was tested, and the cytotoxicity call was “inactive”. `C[C@@H]1CN([C@H](C)CO)C(=O)c2cc(NC(=O)Nc3ccc(F)cc3)ccc2O[C@H]1CN(C)Cc1ccc(-c2ccccc2)cc1` was tested, and the cytotoxicity call was “active”. `COc1c(O)cc(O)cc1O` was tested, and the cytotoxicity call was “inactive”. For `C[C@@H]1CN([C@@H](C)CO)C(=O)c2cc(NC(=O)Nc3ccccc3)ccc2O[C@@H](C)CCCCO[C@H]1CN(C)Cc1ccc(C(F)(F)F)cc1`, the cytotoxicity call was “active”. `C[C@@H]1CCCCO[C@@H](CN(C)Cc2ccc(C(F)(F)F)cc2)[C@@H](C)CN([C@@H](C)CO)C(=O)c2cc(NS(=O)(=O)c3ccccc3)ccc2O1` was tested, and the cytotoxicity call was “inactive”. `CCN(CC)[C@H]1CCS(=O)(=O)C1` was tested, and the cytotoxicity call was “inactive”. With `C[C@@H]1CN([C@@H](C)CO)C(=O)c2cc(NC(=O)NC3CCCCC3)ccc2O[C@@H](C)CCCCO[C@H]1CN(C)CC1CCCCC1` the cytotoxicity call was “inactive”. In the case of `C[C@@H]1CN([C@H](C)CO)C(=O)c2cc(NC(=O)Nc3ccc(C(F)(F)F)cc3)ccc2O[C@@H]1CN(C)Cc1ccc(Oc2ccccc2)cc1`, the cytotoxicity call is reported as “active”. With `COc1ccc([C@@H]2CC=CC[C@H](C)Oc3ccccc3C(=O)N(C)[C@@H](Cc3ccccc3)C(=O)N2)c(OC)c1` the cytotoxicity call was “active”. With `COc1ccc(NC(=O)Nc2ccc3c(c2)C(=O)N([C@H](C)CO)C[C@H](C)[C@@H](CN(C)Cc2ccc(C(F)(F)F)cc2)O3)cc1` the cytotoxicity call was “inactive”. For `C[C@H]1CN([C@@H](C)CO)S(=O)(=O)c2ccc(C#CC3CC3)cc2O[C@H]1CN(C)Cc1ccc(F)cc1`, the cytotoxicity call was “inactive”. `Cc1noc(C)c1NC(=O)N(C)C[C@@H]1Oc2ccc(NS(=O)(=O)c3cn(C)cn3)cc2C(=O)N([C@H](C)CO)C[C@@H]1C` was tested, and the cytotoxicity call was “inactive”. In the case of `COc1ccc(CN(C)C[C@H]2Oc3ccc(NC(=O)Nc4ccc(C(F)(F)F)cc4)cc3C(=O)N([C@H](C)CO)C[C@@H]2C)cc1`, the cytotoxicity call is reported as “inactive”. In the case of `C[C@H]1CN([C@@H](C)CO)C(=O)Cc2cc(NC(=O)Nc3cccc4ccccc34)ccc2O[C@@H]1CN(C)Cc1ccc(C(F)(F)F)cc1`, the cytotoxicity call is reported as “inactive”. `CCS(=O)(=O)N1CC[C@H]2[C@H](CC1)S(=O)(=O)CCN2C(=O)c1ccccc1` was tested, and the cytotoxicity call was “inactive”. With `C[C@H]1CN([C@@H](C)CO)C(=O)Cc2cc(NC(=O)Nc3ccc4c(c3)OCO4)ccc2O[C@@H]1CN(C)Cc1ccc(-c2ccccc2)cc1` the cytotoxicity call was “inactive”. With `Cc1ccc(S(=O)(=O)N(C)C[C@@H]2Oc3c(NC(=O)Nc4ccc(C(F)(F)F)cc4)cccc3C(=O)N([C@H](C)CO)C[C@@H]2C)cc1` the cytotoxicity call was “inactive”. With `C[C@@H]1CCCCO[C@@H](CN(C)C(=O)Nc2cccc3ccccc23)[C@@H](C)CN([C@@H](C)CO)C(=O)c2cc(NC(=O)C3CCCCC3)ccc2O1` the cytotoxicity call was “active”. With `CC1(C)OC(=O)C2(C(=O)O1)[C@@H](c1ccc(-c3cccc(-c4ccc(C(=O)O)cc4)c3)cc1)CC(=O)C[C@H]2c1ccccc1` the cytotoxicity call was “inactive”. `COCC#Cc1ccc2c(c1)O[C@H](CN(C)C(=O)c1ccccc1)[C@@H](C)CN([C@@H](C)CO)S2(=O)=O` was tested, and the cytotoxicity call was “inactive”. With `C[C@H]1CCCCO[C@H](CN(C)C(=O)Nc2cccc3ccccc23)[C@@H](C)CN([C@@H](C)CO)C(=O)c2cc(NS(=O)(=O)c3ccc(F)cc3)ccc2O1` the cytotoxicity call was “active”. `COc1ccc(NC(=O)Nc2ccc3c(c2)CC(=O)N([C@@H](C)CO)C[C@H](C)[C@@H](CN(C)Cc2ccc(C(F)(F)F)cc2)O3)cc1` was tested, and the cytotoxicity call was “inactive”. For `COc1ccc(S(=O)(=O)Nc2cccc3c2O[C@@H](CN(C)C(=O)Nc2c(C)noc2C)[C@@H](C)CN([C@H](C)CO)C3=O)cc1`, the cytotoxicity call was “inactive”. In the case of `COc1ccc(CN(C)C[C@H]2OCCCC[C@H](C)Oc3ccc(NC(=O)Nc4ccccc4)cc3C(=O)N([C@@H](C)CO)C[C@@H]2C)cc1`, the cytotoxicity call is reported as “inactive”. `C[C@@H]1CCCCO[C@@H](CN(C)Cc2ccc(Cl)c(Cl)c2)[C@H](C)CN([C@H](C)CO)C(=O)c2cc(NC(=O)NC3CCCCC3)ccc2O1` was tested, and the cytotoxicity call was “inactive”. In the case of `COc1ccc(S(=O)(=O)N(C)C[C@H]2Oc3ccc(NC(=O)Cn4cnnn4)cc3CC(=O)N([C@@H](C)CO)C[C@H]2C)cc1`, the cytotoxicity call is reported as “inactive”. With `C[C@@H]1CN([C@H](C)CO)C(=O)c2cc(NS(=O)(=O)c3cccs3)ccc2O[C@@H]1CN(C)Cc1ccc(-c2ccccc2)cc1` the cytotoxicity call was “active”. `CCCCCCCCCCCCC[N+](C)(C)Cc1ccccc1` was tested, and the cytotoxicity call was “inactive”. `C[C@H](CO)N1C[C@H](C)[C@@H](CN(C)Cc2ccccc2)Oc2c(NC(=O)Nc3ccc(C(F)(F)F)cc3)cccc2C1=O` was tested, and the cytotoxicity call was “inactive”. With `CC(C)(C)NCC(O)COc1ccccc1C1CCCC1.O=S(=O)(O)O` (stereo not given) the cytotoxicity call was “inactive”. `CC(=O)Nc1ccc(S(=O)(=O)CCO)cc1` was tested, and the cytotoxicity call was “inactive”. With `COc1cccc(CN2C[C@@H](C)[C@H](OC)CN(C)C(=O)c3cc(NS(=O)(=O)c4cn(C)cn4)ccc3OC[C@H]2C)c1` the cytotoxicity call was “inactive”. With `COCC(=O)N1CC(C)(C)c2cc(-c3csc(NC(=O)c4ccc(F)c(OC(F)(F)F)c4)n3)ccc21` the cytotoxicity call was “inactive”. With `Cc1onc(-c2ccccc2)c1C(=O)NC1C(=O)N2C1SC(C)(C)C2C(=O)[O-].[Na+]` (stereo not given) the cytotoxicity call was “inactive”. In the case of `C[C@@H]1CCCCO[C@@H](CN(C)CC2CC2)[C@@H](C)CN([C@H](C)CO)C(=O)c2cc(NC(=O)Nc3ccc(C(F)(F)F)cc3)ccc2O1`, the cytotoxicity call is reported as “inactive”. `CC[C@@]1(O)C(=O)OCc2c1cc1n(c2=O)Cc2c-1nc1cc(F)c(C)c3c1c2[C@@H](N)CC3` was tested, and the cytotoxicity call was “active”. With `COc1ccc(CN(C)C[C@H]2OCCCC[C@@H](C)Oc3ccc(NC(=O)Nc4cccc5ccccc45)cc3C(=O)N([C@@H](C)CO)C[C@H]2C)cc1` the cytotoxicity call was “active”. In the case of `O=C(C[C@@H]1CC[C@@H]2[C@H](COC[C@@H](O)CN2C(=O)c2ccc3c(c2)OCO3)O1)NCCN1CCCC1`, the cytotoxicity call is reported as “inactive”. `CNS(=O)(=O)c1ccc(C)cc1` was tested, and the cytotoxicity call was “inactive”.
